High-throughput results as filed in PubChem.
Rab9 prom act: Rab9 promoter activation. actives 2.8% (n = 320,000). Huh7 Rab9 promoter-luciferase reporter, luminescence, 24 h. AID 485297. Potency, µM (doses to about 9.22 µM), most hits filed as activators; further: nearly all actives have a fitted effect of over 60% in size
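Cell-based reporter: Huh7 stable for Rab9 promoter-driven luciferase, plated in reduced-serum medium with 10% FBS at 1500 cells/well, compound-treated 24 h at 37 °C, luminescence read after 10 min reagent.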
NPC1 prom act: activates the NPC1 promoter. Potency, µM (titrated, usually from 9.22 µM), hits mostly activators. actives 2.4% (n = 320,000). AID 485313. Huh7 NPC1 promoter luciferase reporter, 24 h; further: nearly all actives have a fitted effect of over 60% in size
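Stable NPC1-promoter luciferase Huh7 line; cpd (DMSO) 24 h, 37 °C, 5% CO2; Amplite luciferase reagent 10 min RT; luminescence readout. qHTS format.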
FLuc counter: firefly luciferase modulation, counter-screen for miR-21 project | Potency, µM (top dose mostly 57.5 µM), hits mostly inhibitors | AID 588342 | actives 6.9% (n = 360,000) | purified FLuc, Km substrates, luminescence inhibition; further: nearly all actives have a fitted effect of over 55% in size
Target sequence (P08659 whole entry, looked up): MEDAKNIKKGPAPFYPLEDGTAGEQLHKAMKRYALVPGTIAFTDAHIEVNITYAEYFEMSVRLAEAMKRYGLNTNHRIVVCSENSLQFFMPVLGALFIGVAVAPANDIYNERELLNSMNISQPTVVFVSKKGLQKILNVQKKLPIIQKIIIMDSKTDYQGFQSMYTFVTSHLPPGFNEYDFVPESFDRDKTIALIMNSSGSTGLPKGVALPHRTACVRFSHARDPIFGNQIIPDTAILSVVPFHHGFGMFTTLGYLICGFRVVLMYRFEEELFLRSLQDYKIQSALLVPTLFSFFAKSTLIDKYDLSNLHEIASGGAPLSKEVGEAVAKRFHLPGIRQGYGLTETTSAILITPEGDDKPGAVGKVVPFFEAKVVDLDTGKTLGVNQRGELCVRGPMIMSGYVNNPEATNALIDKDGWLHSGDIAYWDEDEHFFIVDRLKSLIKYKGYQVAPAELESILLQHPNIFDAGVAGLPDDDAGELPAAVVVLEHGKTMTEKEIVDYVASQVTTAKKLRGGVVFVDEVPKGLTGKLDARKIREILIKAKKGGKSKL
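Purified P. pyralis luciferase, 10 nM final, with Km-level 10 uM D-luciferin and 10 uM ATP in 50 mM Tris acetate pH 7.5, 10 mM Mg acetate, 0.01% Tween-20, 0.05% BSA; 6-point qHTS titration about 60 µM downward; luminescence read.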
SMN2 splice enh: enhancers of SMN2 splice variant expression; Potency, µM (highest dose often 46.1 µM), actives largely listed as activators; AID 1458; HEK293 SMN2-luciferase splicing reporter, luminescence, 30-36 h; actives 2.8% (n = 210,000); further: nearly all actives have a fitted effect of over 55% in size
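qHTS luciferase splicing reporter: luminescence rises when SMN2 exon 7 is included in transfected HEK293 cells. Compound exposure lasted 30-36 h at 37C, with 4.5 mM final sodium butyrate as control, followed by a ONE-Glo read.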
ELG1 genotoxic: inducers of genotoxicity in HEK293T ELG1-luciferase cells; actives 1.3% (n = 330,000); HEK293T ELG1-luciferase reporter, luminescence, 16 h; AID 504466; Potency, µM (highest dose often 46 µM), hits mostly activators; further: nearly all actives have a fitted effect of over 60% in size
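Cells (2,000/well) expressing the ELG1-luciferase fusion are dosed by pin tool and kept 16 hr at 37 °C, 5% CO2. Signal comes from ONE-Glo luciferase reagent after 30 min at room temperature.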
KinaseGlo FLuc: counter-screen: inhibitors of Kinase-Glo firefly luciferase; Q27757; AID 1379; Kinase-Glo luciferase, ATP luminescence, 8 min; Potency, µM (doses to about 38.3 µM), actives largely listed as inhibitors; actives 0.28% (n = 200,000); further: nearly all actives have a fitted effect of over 60% in size
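Inhibition of Kinase-Glo luciferase light generation was assessed at 10 uM ATP in pH 7.2 imidazole buffer, with luminescence measured after eight minutes at ambient temperature.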
A number is an active result; 0 = inactive; ? = inconclusive; - = no result shown; [ ] = dose if it differs, or a comment. Hits are enriched below; roughly 7.4% of the tested compounds scored in any of these assays. The call rests on the fitted dose curve; in most records, active means well fitted curve in the direction sought with a large enough effect; inconclusive means small, poorly fitted or top-dose-only effect, or another doubt; inactive means no such curve, though single readings can be large; an effect the other way counts as inactive or inconclusive.

SMILES	Rab9 prom act	NPC1 prom act	FLuc counter	SMN2 splice enh	ELG1 genotoxic	KinaseGlo FLuc
COc1ccc(N(C(=O)COc2c(C)cccc2C)S(=O)(=O)c2ccc(Cl)cc2)cc1	-	-	0	0	-	-
Cc1nc2ccn(Cc3ccco3)c(=O)c2cc1C(=O)NCc1ccc(Cl)cc1	-	-	0	-	-	-
COc1ccc(C2C=C(c3ccc(Cl)cc3)Nc3nc(-c4ccc(Cl)cc4)nn32)cc1 (stereo not given)	-	-	0	0	-	-
COc1ccc(NC(=O)Nc2ccc(N(C)C)cc2)cc1	2.24µM	2.51µM	3.01µM	12.6µM	?	0
CCCc1cc2c(=O)c(-c3ccccn3)coc2cc1OC	1.58µM	2µM	4.78µM	?	?	0
COc1cc(NC(=O)C(C)C)ccc1NC(=O)c1ccco1	1.1µM	4µM	19µM	11µM	7.9µM	0
CCn1c(COc2ccc(C)cc2)nc2ccccc21	2.8µM	?	8.5µM	-	0	0
Cc1cc(/C=N/Nc2nc(N)ncc2[N+](=O)[O-])c(C)n1-c1ccccc1F	0	?	0.048µM	-	?	-
CCc1cccc(NC(=O)c2cc3c(=O)oc4ccc(C)cc4c3s2)c1	-	-	0	0	-	-
CCOc1c(OC(C)=O)ccc(/C=C/c2ccc3cccc(OC)c3n2)c1[N+](=O)[O-]	0	?	6.01µM	?	0	0
O=C(CCN1C(=O)C2CCCCC2C1=O)Nc1cc(F)ccc1F (stereo not given)	0	0	0	-	0	-
CC(C)(C)c1ccc(/C=N/N2CCN(c3ccccn3)CC2)cc1	0	0	0	-	0	-
CCCn1c(=O)c2sccc2n2c(CCCC(=O)NC3CCC(C)CC3)nnc12 (stereo not given)	-	-	0	-	-	-
COc1ccc(/C=C2\SC(=S)N(CC(=O)OCC(=O)Nc3ccc([N+](=O)[O-])cc3OC)C2=O)cc1	0	0	24µM	0	0	0
CC(C)CCn1cnc2c(sc3nc4c(cc32)CSC(C)(C)C4)c1=O	0.63µM	1µM	0.6µM	0	?	0
Cc1cc(N2CCN(C(=O)c3ccco3)CC2)n2ncc(-c3ccccc3)c2n1	3.5µM	?	12µM	0	0	0
COc1ccccc1-c1nc(SCC(=O)NCc2ccccc2)c2c(=O)n(C)c(=O)n(C)c2n1	-	-	0	-	-	-
O=C(NNc1c(Cl)cc(Cl)cc1Cl)c1cccc([N+](=O)[O-])c1	0	0	0	0	0	0
COc1ccccc1N1CCN(C(=O)c2oc3ccccc3c2N)CC1	-	-	0	0	-	-
COc1ccccc1-c1nn2c(-c3ccco3)nnc2s1	?	?	5.4µM	0	18µM	0
c1ccc(Oc2cc(-n3cccn3)ncn2)cc1	3.2µM	?	12µM	22µM	8.2µM	0
CC(C)OC(=O)Nc1ccc2c(c1)N(C(=O)N1CCN(C)CC1)c1ccccc1CC2	?	?	6µM	-	?	-
COC(=O)c1ccc(NC(=O)Nc2ccc(F)c(Cl)c2)cc1	0	0	27µM	0	0	0
Cc1cc(N2CCC(C)CC2)n2nc(C)c(-c3ccccc3)c2n1	0	0	0	0	0	0
Cn1cccc1C(=O)N1CCC2(CCCN(Cc3ccccc3)C2)CC1	-	-	-	0	-	0
SMILES	Rab9 prom act	NPC1 prom act	FLuc counter	SMN2 splice enh	ELG1 genotoxic	KinaseGlo FLuc
COc1ccc2c(c1)OC/C(=C/c1cccs1)C2=O	?	?	0.426µM	-	11.6µM	-
CCc1ccc(NC(=O)C2CCCN2C(=O)NC2CCCCC2)cc1 (stereo not given)	0	0	0	-	0	-
O=C(O/N=C1/CCCc2occc21)c1ccc(Cl)cc1Cl	0	0	5.36µM	-	0	-
Cc1cccc(-n2ncc3c(Nc4ccc(Oc5ccc(Cl)cc5)cc4)ncnc32)c1	-	-	0	-	-	-
Nc1ccc2nc(-c3ccccc3)c(-c3ccccc3)nc2c1	0	0	0	-	0	-
Cc1ccc(-c2nnc(COc3cccc(-n4cnnn4)c3)o2)cc1	0	0	19µM	0	0	0
O=C(CSc1nnc(NC(=O)c2c(F)cccc2F)s1)NCc1ccccc1	0	0	0	-	0	-
COc1ccccc1Nc1nc(N)nc(CSC(=S)N2CCCCC2)n1	0	0	17µM	-	0	-
Cc1cc(C(=O)Nc2cccc3ccccc23)c(C)o1	0	0	0	-	0	-
NS(=O)(=O)c1ccc(N/N=C/c2cn(-c3ccccc3)nc2-c2ccccc2)c([N+](=O)[O-])c1	0	0	0	0	0	0
CC(=O)Nc1c(O)nc(SCC(=O)Nc2cccc(C)c2)[nH]c1=O	0	0	0	0	0	0
CCOC(=O)c1ccc(-n2c(CCC(=O)O)ccc2-c2ccccc2)cc1O	-	-	?	0	-	-
O=C(c1cccs1)N(C(=O)c1cccs1)c1ccc(Br)cn1	1.6µM	?	?	?	2.1µM	0
